Source: PubChem (National Center for Advancing Translational Sciences (NCATS))
L3MBTL1 block = qHTS Assay for the Inhibitors of L3MBTL1. AlphaScreen L3MBTL1–H3K9me1 peptide binding. Potency, µM (doses to about 57.1 µM), without a hit: at the highest dose activity, negative = inhibition, usual class: inhibitors. actives 0.66% (n = 230,000). AID 485360, 2010; further: on the % scale 0 is the no-effect control and ±100 the full control effect; nearly all actives have a fitted effect of over 60% in size
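First, the protein-peptide complex forms for 30 min at room temperature (L3MBTL1 50 nM, biotinylated H3K9me1 peptide 75 nM). Next, compounds are pin-transferred and incubated 30 min. Finally, AlphaScreen beads are added and read after 30 min.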
G9a block = qHTS Assay for Inhibitors of Histone Lysine Methyltransferase G9a; Histone-lysine N-methyltransferase EHMT2 (Homo sapiens), Q96KQ7; G9a H3K9 monomethylation, AlphaScreen, 2 h; Potency, µM (top dose mostly 102 µM), for the others: at the highest dose activity, negative = inhibition, actives largely listed as inhibitors; actives 8.8% (n = 350,000); AID 504332, 2011; further: on the % scale 0 is the no-effect control and ±100 the full control effect; nearly all actives have a fitted effect of over 75% in size
Target sequence (Q96KQ7 913-1193 limits assumed): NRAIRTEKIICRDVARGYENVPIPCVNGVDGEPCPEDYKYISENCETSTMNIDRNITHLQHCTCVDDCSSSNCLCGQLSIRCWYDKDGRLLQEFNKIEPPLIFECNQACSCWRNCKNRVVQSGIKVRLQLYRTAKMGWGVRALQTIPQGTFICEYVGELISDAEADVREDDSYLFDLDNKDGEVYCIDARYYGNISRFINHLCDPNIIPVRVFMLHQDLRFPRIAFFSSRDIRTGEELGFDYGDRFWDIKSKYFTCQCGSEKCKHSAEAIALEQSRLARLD
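Signal arises when biotinylated H3K9 peptide, once monomethylated, bridges streptavidin donor and antibody-captured acceptor beads. Enzyme at 20 nM was preincubated 15 min with test compounds; peptide 500 nM and SAM 20 uM then reacted for 2 h.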
JMJD2A Tudor = qHTS Assay for Inhibitors of JMJD2A-Tudor Domain; Lysine-specific demethylase 4A (Homo sapiens), O75164; AlphaScreen JMJD2A-Tudor / H3K4me3 peptide binding; Potency, µM (highest dose often 114 µM), for the others: top-dose activity change, negative = inhibition, most hits filed as inhibitors; actives 4.4% (n = 390,000); further: on the % scale 0 is the no-effect control and ±100 the full control effect; nearly all actives have a fitted effect of over 50% in size
HP1b binding inh = HTS for Inhibitors of HP1-beta Chromodomain Interactions with Methylated Histone Tails; Chromobox protein homolog 1 (Homo sapiens), P83916; AlphaScreen HP1-beta / biotin-H3K9me3 peptide binding; Potency, µM (top dose mostly 114 µM), for inactives: at the highest dose activity change, negative = inhibition, most hits filed as inhibitors; actives 0.56% (n = 390,000); AID 540317, 2011; further: nearly all actives have a fitted effect of over 70% in size
Target sequence (P83916 whole entry, looked up): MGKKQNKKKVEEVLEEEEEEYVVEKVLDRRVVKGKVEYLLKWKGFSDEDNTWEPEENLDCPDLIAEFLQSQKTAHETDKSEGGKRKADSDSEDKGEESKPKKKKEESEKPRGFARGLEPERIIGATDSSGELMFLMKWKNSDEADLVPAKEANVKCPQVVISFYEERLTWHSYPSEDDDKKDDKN
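AlphaScreen: HP1-beta (50 nM) preformed 30 min with biotin-H3(1-18)K9me3 peptide (50 nM) in PBS pH 7.4, 0.01% Tween-20. Compound added for 30 min at RT, then streptavidin donor/nickel chelate acceptor beads (10 ug/mL) for 30 min.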
BAZ2B block = qHTS Assay for Inhibitors of BAZ2B; AlphaScreen BAZ2B-H3K14Ac peptide displacement; Potency, µM (top dose mostly 114 µM), without a hit: at the top dose activity change, negative = inhibition, most hits filed as inhibitors; Bromodomain adjacent to zinc finger domain protein 2B (Homo sapiens), Q9UIF8; actives 4.4% (n = 360,000); further: on the % scale 0 is the no-effect control and ±100 the full control effect; nearly all actives have a fitted effect of over 60% in size
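BAZ2B 50 nM plus b-H3(5-23)K14Ac 50 nM, PBS pH 7.4/0.01% Tween-20, 30 min RT; compound added (max 110 uM), 30 min RT; streptavidin donor/Ni-chelate acceptor beads 10 ug/mL final, 20 min dark; AlphaScreen read.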
Sfp inh = qHTS Assay for Inhibitors of Bacillus subtilis Sfp phosphopantetheinyl transferase (PPTase); 4'-phosphopantetheinyl transferase ffp (Bacillus subtilis), Q9F4F7; Biochemical Sfp PPTase activity, qHTS; Potency, µM, for inactives: largest response in the series, negative = inhibition, actives largely listed as inhibitors; actives 3.5% (n = 310,000); AID 1490, 2009;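 further: the enzyme is Sfp with the accession as filed and its product quenches rhodamine fluorescence; 0% = enzyme reaction without inhibitor and -100% = no enzyme wells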
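After 15 min at room temperature with compound, 15 nM Sfp received 5 uM rhodamine-CoA plus 12.5 uM BHQ-2-ybbR (50 mM Hepes pH 7.6, 10 mM MgCl2). Rate came from the fluorescence difference over 30 min, ex 525/em 598 nm.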
An asterisk follows results filed as active; [ ] = another dose, or the depositor's remark. In the library only some 12% were active in any assay of this set; here they are far more common. The call rests on the fitted dose curve; in most records, active means well fitted curve in the direction sought with a large enough effect; inconclusive means small, poorly fitted or top-dose-only effect, or another doubt; inactive means no such curve, though single readings can be large; an effect the other way counts as inactive or inconclusive. Potency means the concentration at half of the fitted maximal effect.

CCn1c(=O)cc(OCC(=O)N(C)c2ccc(OC)cc2)c2ccccc21 was read as G9a block -13%[59 µM], JMJD2A Tudor -10%, HP1b binding inh 16% and BAZ2B block 89µM*.
C/C(=N\NC(=O)CSCc1ccc([N+](=O)[O-])cc1)c1ccccc1O was read as L3MBTL1 block -2%, G9a block 14%[59 µM], JMJD2A Tudor -5%, HP1b binding inh 36%, BAZ2B block inconclusive and Sfp inh 5%.
`N#CC1=C(N)SC(N)=C(C#N)C1c1c(Cl)cccc1Cl` gave L3MBTL1 block 9%, G9a block 11µM*, JMJD2A Tudor inconclusive, HP1b binding inh -9%, BAZ2B block inconclusive and Sfp inh 7.1µM*.
Screening CC(=O)O[C@@]1(C(C)=O)CCC2C3C=C(C)C4=CC(=O)CCC4(C)C3CCC21C (stereo partly drawn) returned G9a block -25%[2.33 µM] and Sfp inh -5%.
`O=C(Cn1c2ccccc2c(=O)c2ccccc21)Nc1cccc(F)c1` gave L3MBTL1 block 8%, G9a block 13%, JMJD2A Tudor 16µM*, HP1b binding inh 6%, BAZ2B block -7% and Sfp inh -18%.
For O=[N+]([O-])c1cc(F)cc(F)c1Nc1cc(F)cc(F)c1 the results were JMJD2A Tudor 45µM* and HP1b binding inh inconclusive.
Screening O=S(=O)(c1ccc(F)cc1)c1nc(-c2ccc(F)cc2)oc1NCCN1CCOCC1 returned L3MBTL1 block -6%, G9a block 50µM*, JMJD2A Tudor -22%[57.1 µM], HP1b binding inh 13%, BAZ2B block -8% and Sfp inh -5%.
`COc1ccc(C(=O)N(C)C2CCCN(Cc3ccccc3F)C2)cc1C` (stereo not drawn) gave L3MBTL1 block 50%, JMJD2A Tudor -15%, HP1b binding inh 14%, BAZ2B block 16% and Sfp inh 3%.
Screening CCc1ccc(CNCc2c(C(=O)O)c(C)n(Cc3c(F)cccc3Cl)c2C)cc1 returned G9a block -29%[59 µM], JMJD2A Tudor inconclusive, HP1b binding inh -2% and BAZ2B block inconclusive.
For CC1CCCN(C(=O)c2ccc3c(c2NCCO)C(=O)c2ccccc2C3=O)C1 (stereo not drawn) the results were G9a block 2%[12.7 µM], JMJD2A Tudor 45µM*, HP1b binding inh 50µM*, BAZ2B block 40µM* and Sfp inh -8%.
Screening O=C(CN1CCN(C(C(=O)Nc2ccc(F)cc2)c2ccccc2)CC1)NC1CC1 (stereo not drawn) returned L3MBTL1 block 5%, G9a block 31%[12.7 µM], JMJD2A Tudor -1%, HP1b binding inh -7% and BAZ2B block 2%.
COc1ccc(-c2csc(Nc3ccccc3)n2)cc1 was read as L3MBTL1 block -20%, G9a block -1%[12.7 µM], JMJD2A Tudor -18%, HP1b binding inh inconclusive, BAZ2B block inconclusive and Sfp inh -4%.
For COc1ccccc1OCCn1c(CCNC(=O)C2CCCCC2)nc2ccccc21 the results were JMJD2A Tudor -6%[57.1 µM] and HP1b binding inh 24%[57 µM].
`O=C(CCC(=O)Nc1nnc(C2CCCCC2)s1)NCc1ccc(F)cc1` gave G9a block -21%, JMJD2A Tudor -4%, HP1b binding inh 29%, BAZ2B block -4% and Sfp inh -5%.
`C#CCOCCOCCOCCNc1nc(N2CCN(C(=O)[C@H](CCCCN)n3cc(C(N)[C@H](C)CC)nn3)CC2)nc(N2CCN(C(=O)[C@H](CCC(=O)O)n3cc(C(N)[C@H](C)CC)nn3)CC2)n1` (stereo partly drawn) gave L3MBTL1 block -10%, G9a block inconclusive, JMJD2A Tudor 50µM*, HP1b binding inh 44%, BAZ2B block 79µM* and Sfp inh inconclusive.
`S=C(Nc1ccccc1)N1CCC(C2CCN(C(=S)Nc3ccccc3)CC2)CC1` gave L3MBTL1 block -2%, JMJD2A Tudor -7%, HP1b binding inh 14%, BAZ2B block -1% and Sfp inh 16%.
For Cc1cccc(NC(=S)NNC(=S)NCc2ccccc2)c1 the results were G9a block 0.71µM*, JMJD2A Tudor inconclusive, HP1b binding inh -25%, BAZ2B block -2% and Sfp inh 79µM*.
`CCc1ccccc1NC(=O)c1cnn(-c2ccccc2)c1C` gave L3MBTL1 block 3%, G9a block 14%, JMJD2A Tudor -9%, HP1b binding inh 57%, BAZ2B block 11% and Sfp inh 5%.
For COc1ccc2c(c1)-c1c(sn(-c3ccc(OC)c(OC)c3)c1=S)C(C)(C)N2 the results were L3MBTL1 block inconclusive, G9a block 10µM*, JMJD2A Tudor 35µM*, HP1b binding inh -81%, BAZ2B block 10µM* and Sfp inh -6%.
Screening CCN(CC)CCCOc1nc(C)nc2c1oc1ccccc12 returned L3MBTL1 block -3%, G9a block 35µM*, JMJD2A Tudor -19%, HP1b binding inh 18%, BAZ2B block inconclusive and Sfp inh 10%.
`CCOc1ccccc1NC(=O)CSc1nnc2[nH]c(=O)cc(-c3ccccc3)n12` gave G9a block inconclusive, JMJD2A Tudor -13%, HP1b binding inh 62% and BAZ2B block -4%.
Screening COc1cc([N+](=O)[O-])ccc1-c1ccc(/C=C2\C(=O)ON=C2c2ccccc2)o1 returned JMJD2A Tudor inconclusive and HP1b binding inh -28%[57 µM].
Screening C=CCN=C1N[C@@H](c2ccc(Br)cc2)C(C(=O)OC)=C(C)N1Cc1ccccc1 returned BAZ2B block inconclusive and Sfp inh -10%.
COc1ccc(N2CCN(CCCNC(=O)Cn3c(=O)c4cccn4c4cccnc43)CC2)cc1 was read as G9a block 40µM*, JMJD2A Tudor 50µM*, HP1b binding inh -12%, BAZ2B block 32µM* and Sfp inh 13%.
N#CCCN(Cc1ccccc1)C(=O)c1nccnc1C(=O)O was read as G9a block 35µM*, JMJD2A Tudor inconclusive, HP1b binding inh 50%, BAZ2B block inconclusive and Sfp inh -5%.
COc1ccc(-c2[nH]c(-c3ccccc3)nc2SCC(=O)NCc2ccco2)cc1OC was read as G9a block -28%, JMJD2A Tudor -22%, HP1b binding inh 28%, BAZ2B block 3% and Sfp inh -6%.
For O=C(NCCCOc1ccc([N+](=O)[O-])cc1Cl)OCc1ccccc1 the results were JMJD2A Tudor -12% and HP1b binding inh 27%.
